# Test results published in PubChem BioAssay AID686978 (National Center for Advancing Translational Sciences (NCATS), 2013).
# In all, about 420,000 compounds went through this assay and about 64,000 (15%) were called active. Not shown: some 27% with an inconclusive outcome. The call rests on the fitted dose curve; in most records, active means well fitted inhibition curve with a large enough effect; inconclusive means small, poorly fitted or top-dose-only effect; inactive means flat fitted curve, though single readings scatter. Only a sample is shown.
# Test: qHTS for Inhibitors of human tyrosyl-DNA phosphodiesterase 1 (TDP1): qHTS in cells in absence of CPT; further: nearly all actives have a fitted effect of over 55% in size
# Settings: DT40 Tdp1-/- hTDP1 cells, no CPT, ATP luminescence, 48 h; activity change, negative = growth inhibition: at 46.2 µM (top of the series)
# Outline: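 Compound effects on proliferation are scored in DT40 Tdp1-/-;hTDP1 cells in the absence of CPT. ATP levels (CellTiter-Glo luminescence) are recorded after a ≥48 hr, 37 °C incubation.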
# On the % scale 0 is the no-effect control and ±100 the full control effect; potency means the concentration at half of the fitted maximal effect.
Structure (SMILES),"activity change, negative = growth inhibition",Potency
O=C(O)/C=C/C(=O)Nc1ccc(F)cc1F,-1.78% (inactive),
Cn1ccc(NC(=O)Nc2ccc(Cl)cc2)n1,-0.619% (inactive),
Cc1ccccc1N1CC(C(=O)Nc2nnc(SCCC3OCCO3)s2)CC1=O (centres undefined),-21.1% (inactive),
CCCc1nn(C)c2c(=O)[nH]c(-c3cc(S(N)(=O)=O)ccc3OCC)nc12,2.45% (inactive),
COc1ccc(CNC(=O)[C@H](Cc2c[nH]c3ccccc23)NC(C)=O)cc1OC,-6.89% (inactive),
CCN(CC)C(=O)[C@H]1CC(CC(=O)NCc2ccco2)C(=O)N2CCc3c([nH]c4ccccc34)[C@]12C (some centres undefined),-17.4% (inactive),
Cc1cc(C)cc(C(=O)N2CCN=C2SCc2ccc([N+](=O)[O-])cc2)c1,-40.8% (inactive),
CCCCc1nc2ccc(F)cc2cc1C,0.145% (inactive),
Cc1c(C(=O)N/N=C/c2ccccc2)[nH]c2c([N+](=O)[O-])cccc12,,0.92 µM (active)
CCN1CCN(c2nc(Nc3cccc(F)c3)nc(N)c2[N+](=O)[O-])CC1,-20.6% (inactive),
Cn1nccc1C(=O)NC1CCCc2c1cnn2-c1ccc(F)cc1F (centres undefined),,1.64 µM (active)
CC1=C(C(=O)OC2CCCCC2)C(c2ccccc2F)NC(=O)N1 (centres undefined),-19.8% (inactive),
COc1cc(C2C3=C(CCCC3=O)OC3=C2C(=O)CCC3)ccc1OCC(=O)Nc1ccccc1,-25.5% (inactive),
CCOC(=O)N1CCN(C(=O)c2ccc3nc4cc(Cl)ccc4c(=O)n3c2)CC1,-13.1% (inactive),
O=C(CSc1nc(C2CC2)nc2ccccc12)Nc1ccc2c(c1)OCCO2,,20.6 µM (active)
c1ccc(-c2nc(NCc3ccco3)c3ccccc3n2)cc1,,23.1 µM (active)
CC(CCO)Nc1nc2c([nH]1)c(=O)n(C)c(=O)n2C (centres undefined),-0.337% (inactive),
CCOc1ccc(/C=C(/NC(=O)c2ccccc2)C(=O)NCCC(=O)O)cc1,-1.02% (inactive),
COc1cccc(CNC(=O)c2n[nH]c3ccccc23)c1,,16.4 µM (active)
Cn1cnc(S(=O)(=O)N2C[C@@H](O)COC[C@@H]3O[C@H](CC(=O)NC4CCC4)CC[C@H]32)c1,-4.51% (inactive),
COc1cccc(/C=C2\SC(=S)N(CCCC(=O)N3CCOCC3)C2=O)c1,,18.4 µM (active)
Cc1nn(-c2ccccc2)c2[nH]c(C(F)(F)F)cc(=O)c12,-13.2% (inactive),
Cc1cc(C)c(C(=O)CSc2nc(C)cc(=O)[nH]2)c(C)c1,-5.13% (inactive),
Cc1cc(C)cc(NC(=O)CSc2nc(=O)n(CCN3CCOCC3)c3c2CCC3)c1,-14.7% (inactive),
COc1cc(NC(=O)COC(=O)c2cnc(C)cn2)c(C)cc1[N+](=O)[O-],15.3% (inactive),
CSc1nc2ccccc2cc1/C=C(\C#N)c1ccc(Cl)cc1Cl,-23.3% (inactive),
CC(C)CNC(=O)COC(=O)/C=C/c1ccco1,-4.26% (inactive),
O=C(O)c1cc([N+](=O)[O-])c(Nc2cccc3ccccc23)c([N+](=O)[O-])c1,-10% (inactive),
CC(C)(C)Cc1nnc(NC(=O)c2cc(-c3ccccc3)nc3ccccc23)s1,-26.7% (inactive),
